Measured values as given in PubChem BioAssay (NCI).
Compounds without any hit were thinned out: in the full panel of roughly 79,000, 15% have a hit. Cut-off read from the data, not from the text of the source: active = growth inhibition above about 70%; inactive = the rest.

Columns and labels:
[1] = NCI Yeast Anticancer Drug Screen. Data for the rad50 strain (AID 155);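 note: 0% = growth of vehicle-only cultures of the same strain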; conditions: S. cerevisiae rad50 strain growth inhibition; at 50.0 µM; stronger effect = higher value
Method in brief: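 Vehicle-treated cultures provide the reference for the growth inhibition reported for compound-exposed, repair-deficient yeast.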

[2] = NCI Yeast Anticancer Drug Screen. Data for the mec2-1 strain (AID 157); conditions: S. cerevisiae mec2-1 strain, at 50.0 µM, stronger effect = higher value
Method in brief: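 Using mec2-1 yeast: add compound, measure growth, express inhibition versus vehicle-treated cultures.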

[3] = NCI Yeast Anticancer Drug Screen. Data for the sgs1 mgt1 strain (AID 161);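 note: 0% = growth of cultures given vehicle only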; conditions: S. cerevisiae sgs1 mgt1 strain, at 50.0 µM, stronger effect = higher value
Method in brief: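 Compounds are added to genetically altered yeast, and growth is compared with cultures given vehicle alone to give percent inhibition.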

[4] = NCI Yeast Anticancer Drug Screen. Data for the cln2 rad14 strain (AID 165);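 note: 0% = growth equal to vehicle treated cultures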; conditions: S. cerevisiae cln2 rad14 strain, at 50.0 µM, stronger effect = higher value
Method in brief: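 Yeast strain cln2 rad14, bearing defects in cell cycle control and DNA repair, serves as the test system; values reflect growth inhibition compared with vehicle.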

[5] = NCI Yeast Anticancer Drug Screen. Data for the bub3 strain (AID 167); conditions: S. cerevisiae bub3 mutant strain, at 50.0 µM, stronger effect = higher value
Method in brief: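 Mutant yeast screening strain plus compound; vehicle-treated cultures serve as the 0% inhibition reference.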

[6] = NCI Yeast Anticancer Drug Screen. Data for the mlh1 rad18 strain (AID 175); conditions: S. cerevisiae mlh1 rad18 strain growth inhibition; at 50.0 µM; stronger effect = higher value
Method in brief: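 Steps: expose repair-defective yeast to compound; measure growth; express inhibition against vehicle-treated controls.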

Measured: growth inhibition

COc1ccc(/C=C/C(=O)N(C)C)cc1
inactive: [1] 3.1% | [2] 5.65% | [3] -0.15% | [4] 12.4% | [5] -2.5% | [6] -3.05%

NC(=O)C1CCc2ccccc2C1 (centres undefined)
inactive: [1] 0.7% | [2] -15.1% | [3] 2.6% | [4] 3% | [5] -5.15% | [6] -9.45%

CN(C)CC1CCC/C(=C\c2ccccc2)C1=O (centres undefined)
inactive: [1] 37.1% | [2] 41.8% | [3] 47.8% | [4] 32.5% | [5] 38.5% | [6] 16.7%

O=C(O)CC[C@H](NC(=O)c1ccc(-n2nc3ccc(O)cc3nc2=O)cc1)C(=O)O
inactive: [1] -6.65% | [2] -8.25% | [3] 11.9% | [4] 9.95% | [5] 33.8% | [6] 14.5%
